Entries with a potency or affinity are not part of this list.
Target: Kelch-like ECH-associated protein 1 (Homo sapiens) + Nuclear factor erythroid 2-related factor 2 (Homo sapiens) (UniProt Q14145+Q16236)
Assay: Keap1-Nrf2 protein-protein interaction inhibitors, dose response, biochemical, fluorescence polarization, cherry-picked samples (AID 588683);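 also: Kelch domain of Keap1 binding a fluorescein-labelled 9mer Nrf2 peptide; more negative means stronger inhibition of peptide binding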
Conditions: Keap1/Nrf2 peptide fluorescence polarization, plate reader; series mostly up to 26 µM; activity change, negative = inhibition: at the top concentration; call rule not given here

Kelch-like ECH-associated protein 1 (Homo sapiens) + Nuclear factor erythroid 2-related factor 2 (Homo sapiens), sequence (Q14145 whole entry, looked up, the tested form may be a part): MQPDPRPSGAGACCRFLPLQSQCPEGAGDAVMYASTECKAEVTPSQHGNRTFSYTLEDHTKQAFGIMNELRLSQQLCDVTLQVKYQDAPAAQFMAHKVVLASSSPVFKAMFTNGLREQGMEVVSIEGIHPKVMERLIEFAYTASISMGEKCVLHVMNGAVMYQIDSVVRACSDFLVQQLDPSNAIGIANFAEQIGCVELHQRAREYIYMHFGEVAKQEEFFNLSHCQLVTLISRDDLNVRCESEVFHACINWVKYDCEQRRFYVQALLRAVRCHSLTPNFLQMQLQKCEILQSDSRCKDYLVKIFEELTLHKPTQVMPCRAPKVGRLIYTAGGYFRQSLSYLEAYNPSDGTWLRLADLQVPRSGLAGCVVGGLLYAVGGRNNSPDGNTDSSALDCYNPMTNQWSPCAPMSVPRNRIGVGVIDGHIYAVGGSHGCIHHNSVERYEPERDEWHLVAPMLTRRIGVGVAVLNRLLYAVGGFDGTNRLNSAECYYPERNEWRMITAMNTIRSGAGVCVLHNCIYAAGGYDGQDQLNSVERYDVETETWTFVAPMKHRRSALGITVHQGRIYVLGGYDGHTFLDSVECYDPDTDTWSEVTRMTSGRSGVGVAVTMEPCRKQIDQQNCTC
Kelch-like ECH-associated protein 1 (Homo sapiens) + Nuclear factor erythroid 2-related factor 2 (Homo sapiens), sequence (Q16236 whole entry, looked up, the tested form may be a part): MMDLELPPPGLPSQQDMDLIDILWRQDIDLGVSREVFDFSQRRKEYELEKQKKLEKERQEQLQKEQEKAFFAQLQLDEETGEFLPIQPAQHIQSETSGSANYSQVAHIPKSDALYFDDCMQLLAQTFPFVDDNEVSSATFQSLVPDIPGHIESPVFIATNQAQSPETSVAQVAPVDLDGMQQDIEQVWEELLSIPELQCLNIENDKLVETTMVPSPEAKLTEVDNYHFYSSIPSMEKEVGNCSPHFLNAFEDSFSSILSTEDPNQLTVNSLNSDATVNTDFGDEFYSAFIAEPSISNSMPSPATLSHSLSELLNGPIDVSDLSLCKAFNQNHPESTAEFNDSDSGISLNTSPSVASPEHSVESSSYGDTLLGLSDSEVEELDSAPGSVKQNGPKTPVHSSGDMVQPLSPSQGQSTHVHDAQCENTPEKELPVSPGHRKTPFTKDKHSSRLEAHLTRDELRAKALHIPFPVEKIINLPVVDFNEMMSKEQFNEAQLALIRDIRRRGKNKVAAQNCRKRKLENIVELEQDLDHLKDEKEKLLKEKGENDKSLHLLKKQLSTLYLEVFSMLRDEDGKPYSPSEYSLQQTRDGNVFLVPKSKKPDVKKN

Activity change, negative = inhibition, inactive:
Cc1snc(S(=O)(=O)/C(C#N)=N/Nc2cccc(C(F)(F)F)c2)c1C#N 0.963%
O=C(NC1(O)C(=O)c2ccccc2C1=O)c1c(Cl)cccc1Cl 11.9%
Cc1ccc2cc(CN(CCCO)S(=O)(=O)c3cccc4nsnc34)c(=O)[nH]c2c1C -7.45%
Cc1cccc(C)c1NC(=O)CSc1nnc(-c2ccco2)c(-c2ccco2)n1 -2.35%
COc1ccc(NC(=S)N2CCN(Cc3ccc(C)cc3)CC2)cc1 1.39%
c1ccc(Nc2nc3ccccc3n3nnnc23)cc1 -21.3%
CCN(CC)C(=O)C1c2ccccc2Oc2ccccc21 -5.67%
CCC1OC23CCCCC2C(C#N)(C(=N)O3)C1(C#N)C#N (stereo not drawn) 1.01%
COc1cc2c3nnc(-c4ccc(F)cc4)c-3cn(Cc3ccc(C)cc3)c2cc1OC 207%
CCCCC1OC2(C)OC(=N)C1(C#N)C(C#N)(C#N)C2c1ccccc1 (stereo not drawn) -7.41%
O=C(NCc1ccc(Cl)cc1)c1cc(=O)[nH]c2ccccc12 -0.671%
C=CCn1ccc(=NC=C(C#N)C#N)c2ccccc21 45.1%
COc1ccccc1CNC(=O)c1ccccc1NS(C)(=O)=O -2.84%
CCC(C(=O)NC1C(=O)N2C(C(=O)O)=C(CSc3nnc(C)s3)CSC12)c1ccccc1 (stereo not drawn) -3.65%
COC(=O)N/N=C/c1cn(Cc2ccccc2Cl)c2ccccc12 -4.96%
O=C(Nc1ccccc1C(=O)N1CCCCCC1)c1ccc(F)cc1 -6.9%
O=C(COC(=O)c1cccnc1Cl)Nc1ccc(N2CCCCC2)cc1 -0.322%
C=CCOc1ccc(C2OC34CCCCC3C(C#N)(C#N)C2(C#N)C(=N)O4)cc1 (stereo not drawn) -12.7%
Cc1nn(-c2ccccc2Cl)c(Cl)c1/C=N/Nc1nc2ccccc2s1 -4.65%
O=C(O)c1cccc(-n2cccc2/C=C2/NC(=O)N(c3ccc(Cl)cc3)C2=O)c1 2.3%
O=C1c2ccccc2-c2onc3ccc(Oc4ccccc4)c1c23 100%
COc1cc2c3nnc(-c4ccc(F)cc4)c-3cn(Cc3ccccc3)c2cc1OC 124%
CCC1OC2(C)OC(=N)C1(C#N)C(C#N)(C#N)C2c1ccccc1 (stereo not drawn) -2.42%
CCN1CC=C2C(C1)C(c1ccc(Cl)s1)C(C#N)=C(N)C2(C#N)C#N (stereo not drawn) -10%
CCCC1OC23CCCCC2C(C#N)(C#N)C1(C#N)C(=N)O3 (stereo not drawn) -1.32%
CN(C)CCN(C)Cc1c2ccccc2c(CN(C)CCN(C)C)c2ccccc12 -18.3%
N/C(Cc1cccc2ccccc12)=N\O -1.95%
O=S(=O)(Nc1ncccn1)c1ccc(NC(=S)NCc2cccnc2)cc1 -14.6%
Cc1nnc(NC(=O)c2ccc3c(c2)NC(=O)CS3)s1 -3.13%
O=C(NCc1cccc(F)c1)c1cccc2c1C(=O)c1ccc(N3CCCC3)cc1S2(=O)=O 10.5%
CCOC(=O)C1=C(C)NC(C)=C(C(=O)OCC)C1c1ccc([N+](=O)[O-])s1 1.9%
CN(CCOc1ccc(CC2SC(=O)NC2=O)cc1)c1ccccn1 (stereo not drawn) -5.31%
Cc1cc(C)c2c(SC(C)C)nc(N)nc2n1 0.376%
Cc1ccc(OC(C)C(=O)N2CCN(c3ccccn3)CC2)cc1 (stereo not drawn) -5%
O=C(O)CC(Cn1cnnn1)c1ccccc1 (stereo not drawn) -3.47%
CCOc1ccccc1C=C1SC(=S)NC1=O -1.41%
COc1ccc(C2N3CC4(C)CN2CC(C)(C3)C4O)cc1 (stereo not drawn) -6.86%
N=c1c(C(=O)NC2CCCC2)cc2c(=O)n3ccccc3nc2n1C1CCCCC1 1.05%

Reference: PubChem BioAssay AID588683 (Broad Institute, 2011)
